Pf Dd2 growth – blocks in vitro growth of P. falciparum Dd2. P. falciparum Dd2 growth, SYBR Green, 72 h. Potency, µM (series often up to 28.9 µM), inactives show top-dose activity, negative = inhibition, most hits filed as inhibitors. actives 4.3% (n = 120,000). AID 1347417; active = well fitted inhibition curve with a large enough effect;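 note: plate controls were DMSO vehicle for no effect and reference drug for full effect; nearly all actives have a fitted effect of over 65% in size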
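Infected erythrocytes (Dd2, 0.3% parasitemia, 2.5% hematocrit final) are added to compound in RPMI-1640/Albumax II medium, grown 72 h at 37C in low oxygen, then lysed with saponin/Triton-X containing SYBR Green and read by fluorescence.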
Active calls of the source: *; i = inactive; [ ] = dose if it differs, or a comment. The entries come from a sample that favours hits as a whole. Potency is the fitted concentration of half-maximal effect.

SMILES	Pf Dd2 growth
O=C(c1ccc2[nH]ccc2c1)N1CCC2(CC1)N=C(c1cccc(Br)c1)NO2	i
N#Cc1ccc(C(=O)NC2CCN(c3cc(-c4ccc(Cl)cc4)[nH]n3)C2)cc1 (configuration not stated)	7.9µM*
CCOc1ccc(NCc2cccn2-c2nnc(N3CCC(C(=O)NCc4cccc(OC)c4)CC3)s2)cc1	i
Cc1ccc(NC(=O)c2cnc(N3CCCCC3)c3ccccc23)cc1Cl	-22%
CC(C)CCNC(=O)Cn1nc2n(c1=O)CCCCC2	21%
NC(=O)[C@H](Cc1cccs1)NC(=O)[C@@]1(O)C[C@@H](O)[C@H](O)[C@@H](NC(=O)Nc2ccc(OC(F)(F)F)cc2)C1	-9%
Cc1ccc(CNC(=O)C2N(C(C)C)C(=O)C23CCCC3)o1 (configuration not stated)	6%
CN1CCCN(S(=O)(=O)c2ccc3c(c2)OCCO3)c2ccccc21	-23%
O=C(c1cc2ccc3cccnc3c2[nH]1)N1CCN(c2cccc(Cl)c2)CC1	i
COc1ccc(C(=O)N2CCCN(c3cc(-c4ccccc4)[nH]n3)CC2)c(OC)c1	i
CN(CCc1cnn(C)c1)C(=O)c1cn(Cc2cccc(C(F)(F)F)c2)nn1	-9%
COc1cc(F)c(CN2CCN(C)C3(CCNC(=O)CC3)C2)c(F)c1 (configuration not stated)	-32%
c1cnc2c(c1)ncn2C1CCCCC1	-18%[44.1 µM]
Nc1nc(CC(=O)N[C@H](c2ccccn2)C2CC(O)C2)cc(=O)[nH]1 (some centres not stated)	-16%
Cc1nn(C)c(C)c1S(=O)(=O)N1CCC(c2noc(-c3cccnc3)n2)C1 (configuration not stated)	41%[5.79 µM]
C1CCC2(CC1)C(OCC1CC1)CN2C1CCNCC1 (configuration not stated)	4µM*
COc1ccc(-c2ccccc2NC(=O)C2CCCN(Cc3cnc(SC)nc3)C2)cc1 (configuration not stated)	-25%
Cc1ccc(C(=O)N2CCc3nc(OCC4CC4)ccc3C2)cn1	-11%
CC1=C[C@@H](CNCCN(C)C)[C@H](C(C)C)C[C@H]1Cc1nnc(-c2ccc(C)cc2)o1	2.2µM*
CCc1cc(=O)n(CC(=O)Nc2ccc(OC)cc2)c(-c2ccccc2)n1	-1%
COc1ccccc1N1CCN([C@@H]2[C@H](O)[C@H](CO)O[C@@H]2CNC(=O)Nc2ccccc2)CC1	-14%
CNc1ccc(-c2noc([C@@H]3CCCN3Cc3cccnc3)n2)cn1	i
COc1cccc(CN2CCC(C(Cc3ccccc3F)N(C)C(=O)c3cccs3)CC2)c1O (configuration not stated)	i
O=C(NC1CCc2n[nH]c(=O)n2CC1)c1ccc2ccccc2n1 (configuration not stated)	i
CCOc1ccccc1NC(=O)CN1C(=O)C(=O)c2ccccc21	158%[5.79 µM]
SMILES	Pf Dd2 growth
O=C(NC1CCCC1)C1CCN(C(=O)c2ncn3c2COC(c2ccc(Cl)cc2)C3)CC1 (configuration not stated)	-16%
O=C(NC(C(=O)N1CCCCC1)C1CCN(C(=O)c2ccccc2)CC1)c1ccccc1Cl (configuration not stated)	i
COCCn1c(=O)n([C@H]2CCCN(C(=O)COc3ccccc3)C2)c2ncccc21	-19%
CCOc1ccccc1CN1CCC2(CCN(C(=O)Cc3ccc(F)cc3)CC2)Oc2ccccc21	8.9µM*
CCOC(=O)c1c(C)oc2nc(C)nc(NCCc3ccc(OCC)cc3)c12	i[5.79 µM]
Cn1cc(CN2CCNc3cc(-c4ccccc4)ncc3C2)cn1	i
Cc1ccc(NC(=O)C(=O)NCC(c2cccnc2)N2CCN(Cc3ccccc3)CC2)cc1 (configuration not stated)	81%[0.594 µM]
O=C(N[C@H](c1ccccn1)C1CC(O)C1)c1cc(=O)n(-c2ccccc2)[nH]1 (some centres not stated)	1.4µM*
Cc1ccc(S(=O)(=O)c2cn(CC(=O)Nc3ccc(Cl)cc3)c3ccc(F)cc3c2=O)cc1C	i
Cc1cccc(OCC(=O)N(C)C2CCc3nn(CC4CC4)c(=O)n3CC2)c1 (configuration not stated)	17%
CCC(=O)N1CCc2c(sc3ncnc(NCCc4ccccc4)c23)C1	-16%
CCCCN1C(=O)C(CC(=O)NC2CC2)Sc2ncccc21 (configuration not stated)	-2%
CC(=O)NCc1ccc(-c2cc(NC3CCCC3)nc3[nH]ccc23)nc1	-24%
CC(C)CC1=NS(=O)(=O)c2cc(NC(=O)C3CC3)ccc2N1c1ccccc1	2µM*
COc1cc(=O)n2c(c1C(=O)Nc1ccc(C)c(F)c1)CCCC2	10%
CCOc1ccc(NC(=O)C2CC(=O)N(c3n[nH]c4cccc(F)c34)C2)cc1 (configuration not stated)	5%
COc1ccc(-c2onc(C)c2C(=O)NCCCCc2ccccc2)cc1	-13%
COc1ccc(NC(=O)C2CCN(C(=O)c3ncn4c3COC(c3ccc(F)cc3)C4)CC2)cc1 (configuration not stated)	i
Cc1ccc(O)c(C(CC(=O)NCC2(c3ccccc3)CCCC2)c2ccccc2)c1 (configuration not stated)	10µM*
Cc1ccc(C(=O)Nc2cccn3nc(C4CCC4)nc23)cc1C	i
O=C(CO)N1CCCC(N2CCN(c3cccc(C(F)(F)F)c3)CC2)C1 (configuration not stated)	-1%
O=C(Cc1ccccc1)Nc1ccc2n(c1=O)C[C@H]1C[C@@H]2CN(S(=O)(=O)c2ccc(Cl)cc2)C1	-16%
Cc1ccc(CNC(=O)C2CCCCC(=O)N2)cc1 (configuration not stated)	22%
COc1ccc(CC(=O)N2c3ccccc3CC2c2nc(C(C)C)no2)cc1OC (configuration not stated)	-20%[5.79 µM]
COc1cc(NC(=O)CCCN2C(=O)CCn3nc(-c4cn(C)c5ccccc45)cc32)cc(OC)c1	7.9µM*
SMILES	Pf Dd2 growth
CC(C)c1nc2c(c(-c3ccc(O)cc3)n1)CN(Cc1ccccn1)CC2	i
COc1ccc(Cl)cc1NC(=O)NCCc1noc(C2CC2)n1	-19%
COc1cccc(-c2ccc(CN3C4CCC3CN(C(=O)Nc3ccccc3F)C4)cc2)c1	i
O=C(Nc1ccc(O)c(-c2nc3ccccc3o2)c1)c1sc2ccccc2c1Cl	0%
CC1(CNC(=O)c2ccsc2)CCOCC1	i
COc1ccc(Nc2cc3c(cn2)NCCN(Cc2ccccc2)C3)cn1	i
COc1ccc(CN2C[C@@H](F)[C@@H](OCc3nc4ccc(F)cc4[nH]3)C2)cn1	-16%[44.1 µM]
Cn1nccc1C(=O)N1CCC(c2nn(C)c3c2COCC3)CC1	i[5.79 µM]
O=C(Nc1ccc(-c2cc(C(F)(F)F)nn2-c2ccccc2)cc1)c1cccc(F)c1	11µM*
Cc1ccc(-c2nn(-c3cccc(F)c3)cc2CN(C)CCO)o1	7.9µM*
O=C1NC(C(=O)NCc2cccc(C(F)(F)F)c2)Cn2cccc21 (configuration not stated)	i
COc1ccc(Nc2cnc3ccc(N4CCOCC4)nn23)cn1	i

Assay outcomes (PubChem)
